Compounds without any hit were thinned out: in the full panel of roughly 83,000, 20% have a hit.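 Plates (96-well) were seeded with cells, treated with compound at one concentration, and incubated for 48 hours before percent growth was determined.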 Unmarked numbers belong to inactive results. Calls of active or inactive are those of the source.

In this assay the test system is LOX IMVI melanoma. The experiment in a line: NCI-60 one-dose screen, 48 h (100 = growth as untreated, 0 = no growth, -100 = all killed). The settings on record: 10 µM unless noted. The procedure: Growth inhibition of the LOX IMVI human tumor cell line is measured as a screen for anti-cancer activity. Cells are grown in 96 well plates and exposed to the test compound for 48 hours. Compounds are tested at a single concentration, which is 10^-5 M for most compounds. The reported endpoint is percent growth (GI% or GIPRCNT), where numbers from 0 - 100% represent growth inhibition, and numbers from -100% - 0 represent cell death. For example, a value of 40 represents 60% growth inhibition. A value of 0 means no net growth occurred over the course of the experiment. A value of -40 indicates 40% of cells at the beginning of the experiment died by the end of the experiment. A value of -100 means all cells are dead at the end of the experiment.
NCI-60 Human Tumor Cell Lines Screen was performed using the standard one-dose NCI protocol, which is described in more detail at https://dtp.cancer.gov/discovery_development/nci-60/default.htm.
Compounds with GIPRCNT values below 10 were considered active. Activity score was based on GIPRCNT using the following formula: […]
Score is 0 for GIPRCNT values of 100 or above, 50 for GIPRCNT values of 0, and 100 for GIPRCNT values of -100.
Take `CC1(C)NC(=O)c2[nH]c3c(Cl)c(Cl)ccc3c2C1C#N` (stereo not given): the growth was 85.5%.

In the case of `Cn1cc(-c2cnn3c(N)c(Br)c([C@@H]4CCCNC4)nc23)cn1`, the growth is 22%.

For `C[C@@H]1COCCN1c1cc(C2([S@](C)(=N)=O)CC2)nc(-c2ccnc3[nH]ccc23)n1`, the growth was 2.37% (active).

As to `Cc1ccc(F)c(NC(=O)Nc2ccc(-c3cccc4[nH]nc(N)c34)cc2)c1`, the growth was -8.35% (active).

For `CC(=O)C1CC(C)CCC1C(C)C` (stereo not given), the growth was 86.6%.

Consider `O=C(CNc1nc(-c2ccc(Cl)cc2)cs1)Nc1ccc(-c2nc3ccccc3s2)cc1`, for which the growth is 95.6%.

For `CC1(C=O)NC(=O)NC1=O` (stereo not given), the growth was 100%.

Regarding `COc1ccc2c(CCc3ccc(Cl)cc3)c3[n+](cc2c1OC)CCc1cc2c(cc1-3)OCO2`, the growth is 50.9%.

`CC(CCCC(=O)O)c1ccoc1` (stereo not given): the growth is 97.8%.

As to `COc1cc2c(Nc3ccc(Br)cc3F)ncnc2cc1OCC1CCN(C)CC1`, the growth is -45.6% (active).

As to `Cc1cc(NCC(=O)Nc2ccc(-c3nc4ccccc4s3)cc2)no1`, the growth was -42.7% (active).

Take `COc1ncc(-c2ccc3nccc(-c4ccnnc4)c3c2)cc1NS(=O)(=O)c1ccc(F)cc1F`: the growth was -42.8% (active).

As to `COC(=O)[C@H](Cc1ccccc1)NC(=O)[C@@H](OC)[C@@H]1Cc2cc3cc(OC4CC(OC5CC(O)C(O)C(C)O5)C(O)C(C)O4)c(C)c(O)c3c(O)c2C(=O)[C@H]1OC1CC(OC2CC(OC3CC(C)(O)C(O)C(C)O3)C(O)C(C)O2)C(O)C(C)O1` (stereo not given in full), the growth was -18.2% (active).

`COc1cc2ncnc(Nc3cccc(Cl)c3F)c2cc1OC(=O)N1CCN(C)C[C@H]1C`: the growth is 79.6%.

Take `COc1cnc2c(c1)C(=O)c1c-2n(CCCNC2=NCCS2)c(=O)c2cc(Cl)ccc12`: the growth is -90.5% (active).

With `Cc1ccc(NC(=O)c2ccc(CN3CCN(C)CC3)cc2)cc1Nc1nc(-c2cccnc2)cs1`, the growth is -27.3% (active).

With `O=c1[nH]c([C@@H]2CCCN2)nc2c1oc1ccc(Cl)cc12`, the growth was 39%.

Consider `CC(C)C1CCC(C)C(C2(C#N)C(N)=NC(N)=C2C#N)C1=O` (stereo not given), for which the growth is 92.5%.

Regarding `COc1ccc2nc3cc(Cl)ccc3c(Nc3ccc(N(C)C)cc3)c2c1`, the growth was 88.8%.

On to `N#Cc1c(NC(=O)c2ccco2)[n+]([O-])c2cc(F)c(F)cc2[n+]1[O-]`, for which the growth is 83.4%.

Take `O=C1OCC2=C1C(c1cccc(F)c1)c1cc3c(cc1N2CCO)OCCO3` (stereo not given): the growth is 31.4%.

In the case of `CN1[C@@H]2CC[C@H]1/C(=C\c1ccccc1)C1=C2[C@@H](c2ccccc2)C(C#N)=C(N)O1`, the growth was 97.8%.

Turning to `CSc1nc2ncnc(SC)c2[nH]1`, the growth is 99.3%.

Consider `CO[C@H]1C[C@@H]2CC[C@@H](C)[C@@](O)(O2)C(=O)C(=O)N2CCCC[C@H]2C(=O)O[C@H]([C@H](C)C[C@@H]2CC[C@@H](OP(C)(C)=O)[C@H](OC)C2)CC(=O)[C@H](C)/C=C(\C)[C@@H](O)[C@@H](OC)C(=O)[C@H](C)C[C@H](C)\C=C/C=C/C=C/1C`, for which the growth is 42.7%.

`COc1cccc(NC(=O)Nc2ccc(Nc3ncnc4sc5c(c34)CCN(C(=O)CCl)C5)cc2)c1`: the growth is 94.1%.

Regarding `Cc1ccc(NC(=O)c2ccc(CN3CC[C@H](N(C)C)C3)c(C(F)(F)F)c2)cc1Nc1nccc(-c2cncnc2)n1`, the growth was -72.7% (active).

With `C=C1C[C@H](O)[C@H](Br)C(C)(C)[C@@]12CCC(C)=C(Cl)C2`, the growth is -5.6% (active).

As for `Cc1ccc(-c2nc3ccc(Cl)cn3c2NC2CCCCC2)o1`, the growth was 103%.

For the compound `CCCCCCC1(/C=N/NC(N)=O)NC(=O)NC1=O` (stereo not given), the growth was 97.4%.

In the case of `O=C1C=CC2(NN=C(c3ccccc3)N2c2cccc(Cl)c2)c2cccc(O)c21` (stereo not given), the growth is 3.66% (active).

Regarding `COC(=O)CNC(=O)[C@@H](OC)[C@@H]1Cc2cc3cc(OC4CC(OC5CC(O)C(O)C(C)O5)C(O)C(C)O4)c(C)c(O)c3c(O)c2C(=O)[C@H]1OC1CC(OC2CC(OC3CC(C)(O)C(O)C(C)O3)C(O)C(C)O2)C(O)C(C)O1` (stereo not given in full), the growth was -15.5% (active).

Regarding `COc1ccc2c(CCC(c3ccccc3)c3ccccc3)c3[n+](cc2c1OC)CCc1cc2c(cc1-3)OCO2`, the growth was -58.5% (active).

For `C=CC(=O)N1CCC[C@H](n2c(=O)n(-c3ccc(Oc4ccccc4)cc3)c3c(N)ncnc32)C1`, the growth is 72.4%.

Take `NC(=O)Nc1cc(-c2cccc(F)c2)sc1C(=O)N[C@H]1CCCNC1`: the growth was -75.2% (active).

For `N#CCNC(=O)c1ccc(-c2ccnc(Nc3ccc(N4CCOCC4)cc3)n2)cc1`, the growth was 4.92% (active).

`O=C(Nc1ccc(C2=NCCCN2)cc1)c1ccc(C(=O)Nc2ccc(C3=NCCCN3)cc2)nc1`: the growth was 105%.

For `C[C@@H](N)c1ccc(C(=O)Nc2ccnc3[nH]ccc23)cc1`, the growth was 45.5%.

For `CCCCCCCC(=O)SCC/C=C/[C@@H]1CC(=O)NCc2cccc(n2)C2=N[C@@](C)(CS2)C(=O)N[C@@H](C(C)C)C(=O)N1`, the growth was -1.52% (active).

`CC[C@@H]1C(=O)N(C)c2cnc(Nc3ccc(C(=O)NC4CCN(C)CC4)cc3OC)nc2N1C1CCCC1`: the growth is -73.5% (active).

For `COc1ccc(/C(C)=C(\c2ccc(Cl)cc2)c2ccc(OCCN3CCCCCC3)cc2)cc1`, the growth was 35.8%.

Source of the values: PubChem BioAssay (NCI).
